Out of some 200,000 compounds screened, about 5,100 (2.5%) were called active.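 The calls were made as follows: active = activation above the screen-wide mean activation plus 3 SD (cut at about 130% in these data); inactive = the rest.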 For the sample, actives were picked, then their nearest neighbours and some compounds at random.

This experiment can be described thus: STAT1 signaling activators, primary screen, cell-based, HTS, luciferase reporter (AID 932).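 Also: raw ratio to IFN-gamma control signal so 100% means no change and 0% no light.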 To be noted: NIH 3T3 STAT1-luciferase reporter, IFN-gamma, luminescence; at 5.5 µM; active compounds read high; 100% = IFN-gamma alone, no compound.
With `CC(C)(C)c1ccc(OC(=O)N2CCCCC2)cc1`, the activation (% of control) was 146% (active).

As for `CN1CCN(C(=O)COc2ccc(C(C)(C)C)cc2Br)CC1`, the activation (% of control) is 97% (inactive). `O=C(Nc1cccc(OC(=O)N2CCCCC2)c1)N1CCOCC1`: the activation (% of control) is 101% (inactive).

As to `CCOC(=O)C1CN(C)CCC1=O` (stereo not given), the activation (% of control) is 96.3% (inactive). For the compound `Cc1ccccc1N1C(=O)NC(=O)/C(=C\c2cc(C)n(C)c2C)C1=O`, the activation (% of control) was 92.7% (inactive).

For the origin of these results see PubChem BioAssay AID932 (The Scripps Research Institute Molecular Screening Center, 2007).
